# Data published in the supplement of paper PMC8728848.
# The full list was thinned out, with the strongest signals kept by preference.
# Tests used:
# Experiment in all cases: glycan array binding signal (z-score within array); higher = stronger binding
# Conditions in all cases: glycan notation: IUPAC condensed, linker removed
# GalNAc3S(b1-4)GlcNAc = system: GalNAc3S(b1-4)GlcNAc
# Method in brief: (§1)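 Glycan array data were curated from 3228 arrays in the Consortium for Functional Glycomics database and kept only where the protein sequence was available. Glycan names were converted to IUPAC-condensed notation, and columns mapping to the same glycan were averaged. The binding signal is a within-array Z-score, averaged across arrays of the same protein sequence at different concentrations or buffers and across linkers. Negative Z-scores can be read as non-binding.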
# [1] = system: Glc(a1-4)Glc(a1-4)Glc(a1-4)Glc
# Method in brief: as §1
# Glc(a1-6)Glc(a1-6)Glc = system: Glc(a1-6)Glc(a1-6)Glc
# Method in brief: as §1
# [2] = system: GlcNAc(a1-4)Gal(b1-4)GlcNAc(b1-3)Gal(b1-4)GlcNAc
# Method in brief: as §1
# [3] = system: GlcNAc(b1-2)[GlcNAc(b1-4)]Man(a1-3)[GlcNAc(b1-2)Man(a1-6)]Man(b1-4)GlcNAc(b1-4)GlcNAc
# Method in brief: as §1
# GalNAc4S6S(b1-4)GlcNAc = system: GalNAc4S6S(b1-4)GlcNAc
# Method in brief: as §1
# [4] = system: GlcNAc(b1-2)Man(a1-3)[GlcNAc(b1-4)][GlcNAc(b1-2)Man(a1-6)]Man(b1-4)GlcNAc(b1-4)[Fuc(a1-6)]GlcNAc
# Method in brief: as §1
# [5] = system: GlcNAc(b1-2)[GlcNAc(b1-4)]Man(a1-3)[GlcNAc(b1-4)][GlcNAc(b1-2)[GlcNAc(b1-6)]Man(a1-6)]Man(b1-4)GlcNAc(b1-4)GlcNAc
# Method in brief: as §1
# Glc(a1-4)Glc = system: Glc(a1-4)Glc
# Method in brief: as §1
# [6] = system: GlcNAc(b1-2)Gal(b1-3)GalNAc
# Method in brief: as §1
# Glc(b1-4)Glc = system: Glc(b1-4)Glc
# Method in brief: as §1
# Glc(b1-6)Glc = system: Glc(b1-6)Glc
# Method in brief: as §1
# GlcA(b1-3)Gal = system: GlcA(b1-3)Gal
# Method in brief: as §1
# GlcA(b1-3)GlcNAc = system: GlcA(b1-3)GlcNAc
# Method in brief: as §1
# [7] = system: GlcNAc(a1-3)Gal(b1-4)GlcNAc
# Method in brief: as §1
# [8] = system: GlcA3S(b1-3)Gal(b1-4)GlcNAc(b1-2)Man
# Method in brief: as §1
# [9] = system: GlcNAc(b1-2)Man(a1-3)[GlcNAc(b1-2)Man(a1-6)]Man(b1-4)GlcNAc(b1-4)GlcNAc
# Method in brief: as §1
# [10] = system: GlcNAc(a1-4)Gal(b1-4)GlcNAc(b1-3)Gal(b1-4)[Fuc(a1-3)]GlcNAc(b1-3)Gal(b1-4)[Fuc(a1-3)]GlcNAc
# Method in brief: as §1
# [11] = system: GlcNAc(b1-2)Man(a1-3)[GlcNAc(b1-2)Man(a1-6)]Man(b1-4)GlcNAc(b1-4)[Fuc(a1-6)]GlcNAc
# Method in brief: as §1
# [12] = system: GlcNAc(a1-4)Gal(b1-4)GalNAc
# Method in brief: as §1
substance,measurement,setting,value
AgI/II Vhelical-GFP (Streptococcus mutans),glycan array binding signal (z-score),GalNAc3S(b1-4)GlcNAc,-0.11
same,glycan array binding signal (z-score),[1],-0.13
same,glycan array binding signal (z-score),Glc(a1-6)Glc(a1-6)Glc,-0.269
same,glycan array binding signal (z-score),[2],1.06
same,glycan array binding signal (z-score),[3],-0.187
LcI (Legionella pneumophila),glycan array binding signal (z-score),GalNAc4S6S(b1-4)GlcNAc,-0.709
same,glycan array binding signal (z-score),[4],-0.447
same,glycan array binding signal (z-score),[5],-0.477
"SiiE (Salmonella typhimurium), A0A0H3NVH0",glycan array binding signal (z-score),Glc(a1-4)Glc,-0.099
same,glycan array binding signal (z-score),[6],0.158
same,glycan array binding signal (z-score),[5],-1.05
"SpGH101 (Streptococcus pneumoniae), Q8DR60",glycan array binding signal (z-score),Glc(a1-6)Glc(a1-6)Glc,-0.103
same,glycan array binding signal (z-score),Glc(b1-4)Glc,-0.147
same,glycan array binding signal (z-score),Glc(b1-6)Glc,-0.186
same,glycan array binding signal (z-score),GlcA(b1-3)Gal,-0.183
same,glycan array binding signal (z-score),GlcA(b1-3)GlcNAc,3.66
"GspB (Streptococcus gordonii), Q939N5",glycan array binding signal (z-score),GlcA(b1-3)Gal,-0.677
same,glycan array binding signal (z-score),[7],2.63
AgI/IIC123-GFP (Streptococcus mutans),glycan array binding signal (z-score),[8],3.12
same,glycan array binding signal (z-score),[9],-0.346
"BambL (Burhholderia ambifaria), Q0B4G1",glycan array binding signal (z-score),[7],-0.316
same,glycan array binding signal (z-score),[2],-0.278
same,glycan array binding signal (z-score),[10],0.185
same,glycan array binding signal (z-score),[11],0.071
same,glycan array binding signal (z-score),[3],-0.291
Epa22,glycan array binding signal (z-score),[12],-0.638
same,glycan array binding signal (z-score),[11],-0.14
"Wza (Escherichia coli), P0A930",glycan array binding signal (z-score),[10],3.13
